Reference: PubChem BioAssay AID1159580 (chemical genetic matrix, 2015)
Values joined by “and” are separate entries in the source; they are usually repeats but may differ in a detail not shown here. Equal entries are not always repeated. The campaign covered roughly 5,500 compounds. About 2,000 (36%) were called active. Inconclusive results (about 18%) are left out. Rule as the data show it: active = normalized growth mostly below about 0.91 (no sharp cut-off); inconclusive = no clear call, values can overlap the other calls; inactive = mostly above about 0.92. The list shows a part of the results.

Assay: chemical genetic growth profiling, strain panel (AID 1159580);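 also: tested at 20 µM; growth read once vehicle control cultures reached saturation at 30 °C; 1 = growth at the plate median or of vehicle wells; lower values mean less growth of the strain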
Conditions: S. cerevisiae deletion strains, growth OD

Measured: normalized growth

CC(C)c1c(O)c(-c2cc3c(c(C(C)C)c2O)CCC2C(C)(C)CCC[C@]32C)cc2c1CCC1C(C)(C)CCC[C@]21C (stereo partly specified)
inactive: locus YAL013W, strain DEP1, stronger effect = lower value 1.01 | locus YAL021C, strain ccr4, stronger effect = lower value 0.987 | locus YAL026C, strain drs2, stronger effect = lower value 0.988 | locus YAL030W, strain snc1, stronger effect = lower value 0.996 | locus YBL061C, strain skt5, stronger effect = lower value 0.991 | locus YBR009C, strain hhf1, stronger effect = lower value 1.02 | locus YBR021W, strain FUR4, stronger effect = lower value 1.03 | locus YBR023C, strain chs3, stronger effect = lower value 0.992 | locus YBR171W, strain sec66, stronger effect = lower value 0.976 | locus YBR229C, strain ROT2, stronger effect = lower value 1.02 | locus YBR231C, strain swc5, stronger effect = lower value 0.99 | locus YBR279W, strain paf1, stronger effect = lower value 0.99 | locus YCL011C, strain gbp2, stronger effect = lower value 0.983 | locus YCL016C, strain dcc1, stronger effect = lower value 0.976 | locus YCL029C, strain bik1, stronger effect = lower value 1.02 | locus YCL061C, strain MRC1, stronger effect = lower value 0.982 | locus YCL069W, strain vba3, stronger effect = lower value 0.998 | locus YCR088W, strain abp1, stronger effect = lower value 1 | locus YDL005C, strain med2, stronger effect = lower value 0.964 | locus YDL035C, strain GPR1, stronger effect = lower value 1.02 | locus YDL040C, strain nat1, stronger effect = lower value 0.991 | locus YDL074C, strain BRE1, stronger effect = lower value 1.02 | locus YDL101C, strain DUN1, stronger effect = lower value 1.01 | locus YDL134C, strain PPH21, stronger effect = lower value 1.01 | locus YDL185W, strain tfp1, stronger effect = lower value 1.04 | locus YDL192W, strain arf1, stronger effect = lower value 1.03 | locus YDR001C, strain nth1, stronger effect = lower value 0.984 | locus YDR069C, strain doa4, stronger effect = lower value 0.982 | locus YDR101C, strain arx1, stronger effect = lower value 1.01 | locus YDR137W, strain rgp1, stronger effect = lower value 0.982 | locus YDR150W, strain NUM1, stronger effect = lower value 1.02 | locus YDR159W, strain sac3, stronger effect = lower value 0.986 | locus YDR162C, strain NBP2, stronger effect = lower value 1.02 | locus YDR195W, strain ref2 0.938 | locus YDR297W, strain sur2, stronger effect = lower value 0.985 | locus YDR318W, strain mcm21, stronger effect = lower value 1.02 | locus YDR334W, strain swr1, stronger effect = lower value 0.972 | locus YDR335W, strain msn5, stronger effect = lower value 0.986 | locus YDR388W, stronger effect = lower value 1.01 | locus YDR392W, strain spt3, stronger effect = lower value 0.982 | locus YDR502C, strain sam2, stronger effect = lower value 1.01 | locus YEL003W, strain gim4, stronger effect = lower value 0.995 | locus YEL037C, strain rad23, stronger effect = lower value 0.99 | locus YEL061C, strain CIN8 (second series), stronger effect = lower value 0.993 | locus YEL061C, strain CIN8, stronger effect = lower value 1.01 | locus YER015W, strain faa2, stronger effect = lower value 0.985 | locus YER016W, strain bim1, stronger effect = lower value 0.972 | locus YER110C, stronger effect = lower value 1.02 | locus YER111C, strain swi4, stronger effect = lower value 0.992 | locus YER155C, strain BEM2 (second series), stronger effect = lower value 0.992 | locus YER155C, strain BEM2, stronger effect = lower value 1.01 | locus YER167W, strain BCK2, stronger effect = lower value 1.03 | locus YFR010W, strain ubp6, stronger effect = lower value 1.01 | locus YGL078C, strain dbp3, stronger effect = lower value 1.01 | locus YGL086W, strain mad1, stronger effect = lower value 1.02 | locus YGL167C, strain pmr1, stronger effect = lower value 0.993 | locus YGL173C, strain kem1, stronger effect = lower value 0.972 | locus YGL227W, strain vid30, stronger effect = lower value 0.982 | locus YGL240W, strain doc1, stronger effect = lower value 0.988 | locus YGL248W, strain PDE1, stronger effect = lower value 1.02 | locus YGL253W, strain hxk2, stronger effect = lower value 0.985 | locus YGR078C, strain PAC10, stronger effect = lower value 1.01 | locus YGR135W, strain pre9, stronger effect = lower value 1.01 | locus YGR229C, strain SMI1, stronger effect = lower value 1.01 | locus YGR252W, strain gcn5, stronger effect = lower value 1.06 | locus YHR013C, strain ard1, stronger effect = lower value 0.947 | locus YHR027C, strain rpn1, stronger effect = lower value 0.985 | locus YHR030C, strain SLT2, stronger effect = lower value 1.01 and 0.972 | locus YHR079C, strain IRE1 (second series), stronger effect = lower value 1.01 | locus YHR079C, strain IRE1, stronger effect = lower value 0.965 | locus YHR094C, strain hxt1, stronger effect = lower value 1.02 | locus YHR129C, strain ARP1, stronger effect = lower value 1 | locus YHR142W, strain chs7, stronger effect = lower value 0.986 | locus YHR200W, strain rpn10, stronger effect = lower value 1.02 | locus YIL066C, strain RNR3, stronger effect = lower value 1.02 | locus YIL073C, strain SPO22, stronger effect = lower value 1.08 | locus YIL125W, strain kgd1, stronger effect = lower value 1.02 | locus YIR030C, strain dcg1, stronger effect = lower value 1.01 | locus YJL092W, strain hpr5, stronger effect = lower value 0.979 | locus YJL095W, strain BCK1 (second series), stronger effect = lower value 0.997 | locus YJL095W, strain BCK1, stronger effect = lower value 1.01 and 1 | locus YJL115W, strain asf1, stronger effect = lower value 0.956 | locus YJL129C, strain trk1, stronger effect = lower value 0.988 | locus YJL134W, strain LCB3, stronger effect = lower value 1.01 | locus YJL154C, strain vps35, stronger effect = lower value 0.985 | locus YJL164C, strain tpk1, stronger effect = lower value 0.994 | locus YJL166W, strain qcr8, stronger effect = lower value 0.997 | locus YJL168C, strain set2, stronger effect = lower value 1.02 | locus YJL187C, strain SWE1 (second series), stronger effect = lower value 1.01 | locus YJR043C, strain POL32, stronger effect = lower value 1.03 | locus YJR066W, strain TOR1, stronger effect = lower value 0.945
